# An excerpt weighted towards active compounds, which were near 0.51% of everything screened.
# E coli growth-1 = E. coli growth inhibition, primary screen, OD600. Escherichia coli growth, 23 h; stronger effect = lower value. OD600 absorbance (test concentration not listed). 0.21% of 330,000 active. AID 1053175, 2014;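 active means OD600 absorbance below the run mean of sample wells minus 3.6 SD, in any replicate, cut at about 0.56 in these data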
# Tat transport = E. coli Tat export inhibitors, primary screen, MC4100, TorA-mCherry reporter, fluorescence, single point | inhibition, % at 10 µM | 0.036% of 340,000 active | AID 488895, 2010;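 active means mean replicate inhibition at least 50% and at least half of replicates individually reaching 50%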;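 further: exported cargo escapes ClpAP degradation while cytoplasmic cargo is degraded and loses fluorescence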
# E coli growth-2 = E. coli V3065 growth inhibition, primary screen, counter-screen for AddAB inhibitor project, absorbance, OD600 | 18 h | inhibition, % at 11.9 µM | 0.27% of 330,000 active;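 active means inhibition above the campaign's mean inhibition across all tested compounds plus 3 SD, cut at about 9.9% in these data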;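 further: uninfected addAB+ strain grown without phage in ampicillin broth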
# AddAB inh = growth inhibition of E. coli expressing H. pylori AddAB, primary screen, AddAB inhibitor project, absorbance; inhibition, % at 11.9 µM; 0.29% of 330,000 active; AID 435030, 2010; in the data active means inhibition above about 12%
# phage Ecoli inh = growth loss of phage-infected E. coli, primary screen, RecBCD inhibitor project, absorbance, with phage, HTS | inhibition, % at 11.9 µM | 0.26% of 360,000 active; in the data active means inhibition above about 11%
# RecBCD conf = growth loss of phage-infected RecBCD+ E. coli, confirmation, RecBCD inhibitor project, absorbance, E. coli V66, T4 gene 2 phage; AID 651982, 2013; E. coli V66 + T4 2- phage, growth OD; 45% of 890 active; shares compounds with phage Ecoli inh; inhibition, % at 11.9 µM;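 active means mean inhibition over triplicates exceeding the hit threshold derived in the original primary screen, cut at about 11% in these data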
# Ecoli viability = E. coli viability inhibition, counter-screen for RecBCD inhibitor project, absorbance, high throughput; shares compounds with phage Ecoli inh; absorbance (OD) growth; inhibition, % at 11.9 µM; 29% of 890 active; AID 651983, 2013; in the data active means inhibition above about 20%;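 further: E. coli strain V66 grown with compound alone and no phage infection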
# AddAB counter = growth loss of phage-infected AddAB-carrying E. coli, confirmation, counter-screen for RecBCD inhibitor project, absorbance, E. coli V3065, T4 phage | E. coli expressing H. pylori AddAB + T4 phage, OD growth; gene 2 mutant T4, recBCD-deleted host | 45% of 890 active | inhibition, % at 11.9 µM | shares compounds with phage Ecoli inh;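 active means mean inhibition above the solvent-only control wells' mean plus 3 SD, cut at about 22% in these data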;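 further: higher means less bacterial growth from phage killing when AddAB is blocked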
# Hits are given with their value; 0 = inactive; - = no result given.
SMILES,E coli growth-1,Tat transport,E coli growth-2,AddAB inh,phage Ecoli inh,RecBCD conf,Ecoli viability,AddAB counter
COc1ccccc1NC(=S)NC(NC(=O)c1ccco1)C(Cl)(Cl)Cl (stereo unspecified),0,0,0,0,11,0,0,0
Nc1nc(N)c2cc([N+](=O)[O-])ccc2n1,0,0,-,-,0,-,-,-
CCc1noc(C)c1C(=O)OCC(=O)Nc1ccc2c(c1)OCO2,0,0,0,0,12,0,0,0
O=C1NC(=S)S/C1=C\C=C\c1ccc([N+](=O)[O-])o1,0.07,68,-,-,96,99,99,99
Oc1ccc(Cl)cc1Sc1cc(Cl)ccc1O,-,0,-,-,12,0,0,0
CN(Cc1nc(Cc2ccccc2F)no1)CC1(N2CCOCC2)CCCCC1,0,0,0,0,0,-,-,-
O=S(=O)(Nc1ncccn1)c1ccc(NC(=S)Nc2ccc(Cl)cc2)cc1,-,0,0,0,11,0,0,0
Cc1ccc(NC(=O)Nc2ccc(F)cc2)cc1Cl,0,0,0,0,12,0,0,0
CC1CCCC(C)N1c1nnc(NC(=O)c2cc(-c3ccc(Br)cc3)on2)s1 (stereo unspecified),-,0,0,0,95,0,0,0
Nc1nonc1-n1nnc(C(=O)N/N=C/c2cc(Br)ccc2O)c1CNc1ccccc1,-,0,0,0,12,0,0,0
CC1CN(C(C)CO)C(=O)c2cc(NC(=O)NC3CCCCC3)ccc2OC1CN(C)C(=O)Nc1ccc(C(F)(F)F)cc1 (stereo unspecified),0,-,-,-,-,-,-,-
O=c1c(O)c(-c2ccccc2)oc2ccccc12,-,0,-,-,0,-,-,-
CC(C)(C)c1cc2nc3c(c(=O)n2[nH]1)CN(Cc1ccccc1)C3=O,0,-,0,0,12,0,0,0
Oc1c(Cl)cc(Cl)cc1C=NNC(=S)NC1CC2C=CC1C2 (stereo unspecified),0,-,-,-,-,-,-,-
Cc1cn([C@H]2C[C@H](O)[C@@H](COS(=O)(=O)O)O2)c(=O)[nH]c1=O,-,0,0,0,0,-,-,-
Cc1ccc(C(=O)NNC(=O)c2cc3ccccc3cc2O)cc1,0,0,0,0,0,-,-,-
CC1Cc2ccccc2N1C(=O)CCn1c(=O)oc2ccccc21 (stereo unspecified),0,0,0,0,99,0,0,0
Cc1noc(C)c1NC(=O)N(C)CC1Oc2ccc(NC(=O)NC3CCCCC3)cc2C(=O)N(C(C)CO)CC1C (stereo unspecified),0,-,-,-,-,-,-,-
O=C1c2ccccc2C(=CC#Cc2ccccn2)N1c1ccccc1,0,-,-,-,-,-,-,-
CC(=O)NC(C)c1nc2ccccc2n1CCCN1CCN(c2nc(-c3ccc(C)cc3)cs2)CC1 (stereo unspecified),0,-,-,-,-,-,-,-
O=C(NN=Cc1cc([N+](=O)[O-])ccc1O)c1cccc2cc[nH]c12,0,-,-,-,-,-,-,-
C=C(C)CNC(=O)C1CCC(=O)N(CCCc2ccccc2)C1 (stereo unspecified),-,0,0,0,30,0,0,0
O=C(CN1CCOCC1)NN=Cc1ccc([N+](=O)[O-])o1,-,-,-,-,17,0,0,54
Cc1ccc(S(=O)(=O)Oc2ccc(C=C(NC(=O)c3ccccc3)C(=O)Nc3ccccc3)cc2)cc1,0,-,-,-,-,-,-,-
COc1cccc(NC(=O)Nc2nc(SC(C)(C)C)ns2)c1,0,0,0,0,13,0,0,0
SMILES,E coli growth-1,Tat transport,E coli growth-2,AddAB inh,phage Ecoli inh,RecBCD conf,Ecoli viability,AddAB counter
COc1ccc(Cl)cc1C(=O)Nc1ccc(NC(C)=O)cc1,0,0,0,0,0,-,-,-
CCN(CC)c1ccc2cc(-c3nc4ccccc4n3C)c(=O)oc2c1,0,0,0,0,99,80,71,93
CCNC(=S)Nc1ccc(Cl)c(C(F)(F)F)c1,0,0,0,0,12,0,0,0
CC1(C)OC2CC3C4CCC5=CC(=O)CC[C@]5(C)[C@@]4(F)C(O)C[C@]3(C)[C@]2(C(=O)CCl)O1 (stereo partly specified),0,-,-,-,-,-,-,-
COc1ccccc1N1CCN(Cc2cc(Br)c(O)c3ncccc23)CC1,0,0,12,0,12,0,0,0
CO[C@H]1C=CO[C@@]2(C)Oc3c(C)c(O)c4c(O)c(c(C=NN5CCN(C)CC5)c(O)c4c3C2=O)NC(=O)C(C)=CC=C[C@H](C)[C@H](O)[C@@H](C)[C@@H](O)[C@@H](C)[C@H](OC(C)=O)[C@@H]1C,-,75,42,49,76,78,90,93
CCCCCCSc1ccc(C2C3C(=O)N(C)C(=O)C3[C@]3(C(=O)OC)CCCCN23)cc1 (stereo partly specified),0,-,-,-,-,-,-,-
CC(=O)NNC(=S)NC(=O)c1ccc(C)cc1,0,0,0,0,0,-,-,-
O=C(NNC(=O)c1cc(-c2cccnc2)nc2ccccc12)Nc1ccc(Cl)cc1,0.52,0,0,0,13,0,0,0
CC(=O)c1ccc(NC(=O)Nc2cccc(Cl)c2)cc1,0.51,0,0,0,11,0,0,0
O=C(CCNC(=O)c1ccco1)Nc1ccccc1,0,0,0,0,0,-,-,-
Nc1nc(N)nc(-c2ccc([N+](=O)[O-])o2)n1,0.51,0,-,-,103,64,89,98
CC(C)OC(=O)c1ccc(NC(=O)CSc2nc3ncccc3[nH]2)cc1,0,0,0,0,11,0,0,0
Cc1cc(C(O)c2ncc(-c3ccc(Oc4ccccc4)cc3)[nH]2)ccc1F (stereo unspecified),-,-,-,-,11,0,0,0
CC(C)NC(=O)N(C)CC1Oc2ccc(NC(=O)C3CCCCC3)cc2C(=O)N(C(C)CO)CC1C (stereo unspecified),0,-,-,-,-,-,-,-
FC(F)Sc1ccc(NC(=S)NC2CCCCC2)cc1,0,0,0,0,12,0,0,0
O=C(NN=Cc1cc(Br)ccc1O)C(=O)Nc1ccccc1OC(F)(F)C(F)F,0,-,-,-,-,-,-,-
CC(CCc1ccco1)NC(=O)Cn1ncc2c(=O)oc3ccccc3c21 (stereo unspecified),0,0,0,0,99,0,0,0
CCOC(=O)C1C2COc3ccc(OC)cc3C2N2C(=O)c3ccc(Cl)cc3NC(=O)[C@@]12C (stereo partly specified),0,-,-,-,-,-,-,-
